Assay outcomes (PubChem)
The list is not random: actives were taken first. Their share in the collection is about 17%.
ATXN2 expr inh: ATXN2 expression inhibition; 360,000 tested, 0.72% active; AID 1745845; HEK-293 ATXN2-luciferase reporter, luminescence, 24 h; Potency, µM (top dose mostly 57 µM), for inactives: at the highest dose activity change, negative = inhibition, actives largely listed as inhibitors; also: % is scaled to controls: 0 for no effect and ±100 for the full control effect; nearly all actives have a fitted effect of over 55% in size
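qHTS (up to 57 uM final) was run with 24 h compound exposure of reporter cells at 37 °C. Each well was multiplexed: SteadyGlo luminescence measured ATXN2-luciferase expression after a fluorogenic Gly-Phe-AFC viability readout (25 uM final).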
TGFb inhibitor: TGF-b pathway inhibition. HepG2 CAGA-GFP TGF-b/SMAD3 reporter, GFP fluorescence, 18 h; TGF-beta stimulated, 500 pg/mL final. Potency, µM (series often up to 46.1 µM), for the others: at the top dose activity, negative = inhibition, usual class: inhibitors. 410,000 tested, 1.2% active. AID 588855; also: % is scaled to controls: 0 for no effect and ±100 for the full control effect; nearly all actives have a fitted effect of over 65% in size
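Inhibition of TGF-beta-driven CAGA-GFP reporter expression in HEPG2 cells is measured by cellular GFP fluorescence after 18 h stimulation with 500 pg/mL recombinant TGF-beta in 1% FBS medium at 37 degrees C.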
TDP1 cell CPT: growth inhibition of DT40 Tdp1-/-;hTDP1 cells with camptothecin (screen for TDP1 inhibitors) | chicken DT40 Tdp1-/-;hTDP1 cells + 20 nM CPT, ATP luminescence, 48 h | Potency, µM (doses to about 46.2 µM), for inactives: at the highest dose activity change, negative = growth inhibition, most hits filed as inhibitors | 420,000 tested, 12% active | AID 686979; also: % is scaled to controls: 0 for no effect and ±100 for the full control effect; nearly all actives have a fitted effect of over 55% in size
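Chicken DT40 Tdp1-/- cells complemented with human TDP1, 400 cells/well, exposed to compounds plus 20 nM camptothecin for at least 48 h at 37 C; viability read as ATP content by CellTiter-Glo luminescence.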
ATXN viability: cell viability loss in ATXN counter-screen. S2 cells (HEK-293 line with an ATXN2-luciferase reporter) viability, CellTiter-Fluor protease fluorescence, 24 h. Potency, µM (top dose mostly 56.7 µM), hits mostly cytotoxic. 400,000 tested, 0.49% active; also: nearly all actives have a fitted effect of over 40% in size
DT40 TDP1 no CPT: qHTS for Inhibitors of human tyrosyl-DNA phosphodiesterase 1 (TDP1): qHTS in cells in absence of CPT. DT40 Tdp1-/- hTDP1 cells, no CPT, ATP luminescence, 48 h. Potency, µM (titrated, usually from 46.2 µM), inactives show top-dose activity change, negative = growth inhibition, usual class: inhibitors. 420,000 tested, 15% active. AID 686978, 2013; also: % is scaled to controls: 0 for no effect and ±100 for the full control effect; nearly all actives have a fitted effect of over 55% in size
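Readout: luminescence from CellTiter-Glo after 30 min in the dark at RT. Cells: DT40 Tdp1-/- with stable hTDP1, 400/well. Exposure: compounds alone, ≥48 hr, 37 °C.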
HepG2 viability: HepG2 cytotoxicity, counter-screen for TGF-b inhibitors; AID 588856; 410,000 tested, 0.76% active; Potency, µM (top dose mostly 46.1 µM), without a hit: top-dose activity change, negative = cytotoxicity, most hits filed as cytotoxic; HepG2 CAGA-GFP viability, ATP luminescence, 18 h
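HepG2 CAGA-GFP cells (1000/well, DMEM with 1% FBS) received compound, then TGF-beta at 500 pg/mL final, and were incubated 18 hours at 37 degrees C. Viability was read by CellTiter-Glo luminescence. Media-only wells were set as complete cell-killing and DMSO as no toxicity.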
* = called active by the depositor; i = inactive; ? = inconclusive; . = not tested or not shown; [ ] = another dose, or the depositor's remark. Calls follow the shape of the dose curve; as a rule, active = well fitted curve in the direction sought with a large enough effect; inconclusive = small, poorly fitted or top-dose-only effect, or another doubt; inactive = no such curve, though single readings can be large; an effect the other way counts as inactive or inconclusive. Potency is read from the fitted curve at half-maximal effect.

SMILES	ATXN2 expr inh	TGFb inhibitor	TDP1 cell CPT	ATXN viability	DT40 TDP1 no CPT	HepG2 viability
O=C1c2cccc3cc([N+](=O)[O-])cc(c23)C(=O)N1CCN1CCCC1	?	5µM*	0.21µM*	i	0.13µM*	-41%
O=C(O)c1ccccc1C(=O)Nc1ccc(Br)c2cccnc12	18%	4%	-2%	i	-9%	-23%
O=c1c2cc(NC(=S)N3CCC(N4CCCCC4)CC3)ccc2nc2n1CCCCC2	-9%	14%	5%	.	-4%	5%
N#Cc1ncn(C2OC(CO)C(O)C2O)c1N (stereo not given)	.	-2%	5.8µM*	i	5.8µM*	-13%
CC(C)c1ccc(C2(C)NC(=O)N(CC(=O)NC3(C#N)CCCC3)C2=O)cc1 (stereo not given)	-5%	-10%	?	i	-19%	-13%
COc1cc2cc(C(=O)N(C)Cc3ccccc3)[nH]c2cc1OC	2%	-14%	-19%	i	15%	0%
COc1ccccc1-c1ccc2c(c1)C(C)(Cc1cc(Cl)ccc1C(F)(F)F)C(=O)N2 (stereo not given)	?	18µM*	?	i	?	-102%
CC(=O)c1ccc(N2CCN(C(=O)c3cc(S(=O)(=O)N4CCCCCC4)cn3C)CC2)cc1	-12%	1%	?	?	?	-17%
COc1ccc(N2C(=O)c3ccc(C(=O)Nc4ccc(NC(C)=O)cc4)cc3C2=O)cc1	-8%	1%	5%	i	-5%	-1%
OCCC#Cc1ccc(CN2CCN(Cc3ccccc3)C(CCO)C2)cc1 (stereo not given)	-4%[11.3 µM]	3%	-23%	i	0%	-3%
Cc1ccc(C(=O)Nc2ccc3c(c2)N(C)C(=O)c2ccccc2S3)cc1	?	?	5.2µM*	?	2.3µM*	0%
CCOC(=O)c1ccc(OCC2NCCc3cc(OC)c(OC)cc32)cc1 (stereo not given)	7%	4%	?	?	?	2%
COC(=O)c1ccc(Cl)cc1NC(=O)NCCc1c(C)nn(C)c1C	-14%	16%	?	?	?	-1%
Cc1ccc(Cc2c(-c3ccc(F)cc3)nc3ccc(Cl)cn23)cc1	10%	?	?	?	?	-34%
O=C(CN1C(=O)COc2ccc(S(=O)(=O)Nc3ccccc3)cc21)Nc1cccc(Cl)c1	-27%	?	16µM*	?	?	-24%
Cc1ccccc1C(=O)c1ccccc1C(=O)c1ccccc1	-11%	-8%	?	?	16µM*	-20%
Cn1nc(C(=O)N2CCN(S(=O)(=O)c3ccc(Cl)cc3)CC2)c2ccccc2c1=O	-4%	?	?	i	23µM*	-21%
COC(=O)Oc1nsnc1N1CCOCC1	-5%	-7%	23µM*	i	?	2%
COc1ccc(CNC(=O)CCS(=O)(=O)c2ccc(Br)cc2)cc1	4%	4%	-4%	i	27%	9%
c1ccc(Cn2nnnc2C(c2cccs2)N2CCc3ccccc3C2)cc1 (stereo not given)	?	?	?	i	29µM*	-24%
C=C(C)c1nc(Oc2ccccc2)nc(Oc2ccccc2)n1	?	11µM*	7.3µM*	.	6.5µM*	-93%
Cc1ccc(S(=O)(=O)c2nc(-c3ccccc3)oc2N2CCN(c3ccccc3)CC2)cc1	-8%	-10%	16µM*	i	21µM*	-16%
Cc1ccc(O)c(N=Nc2ccccc2)n1	-23%	1%	2.9µM*	?	16µM*	-12%
CCc1ccc(NC(=O)CCc2c(C)nn(-c3ccc(N4CCCCC4)nn3)c2C)cc1	7%	-2%	-22%	i	-27%	-20%
Cc1nn(C(C)C(=O)NCc2ccco2)c(C)c1[N+](=O)[O-] (stereo not given)	.	0%	6%	?	7%	28%
SMILES	ATXN2 expr inh	TGFb inhibitor	TDP1 cell CPT	ATXN viability	DT40 TDP1 no CPT	HepG2 viability
C[C@H]1CN([C@@H](C)CO)C(=O)Cc2cc(NC(=O)Cc3ccccc3)ccc2O[C@H]1CN(C)C(=O)Nc1cccc2ccccc12	6%	?	-22%	?	-12%	-6%
CC(C(=O)Nc1ccccc1)n1nnc2sc3c(c2c1=O)CCCC3 (stereo not given)	-14%	14µM*	?	i	-89%	-26%
Cc1nc2scc(C)n2c(=O)c1S(=O)(=O)NCCc1ccccc1	4%	-5%	?	i	?	-2%
CN(C)c1ccc(N=Nc2ccccc2C(=O)OCC(=O)N(C)C2CCCCC2)cc1	-9%	-9%	7%	i	-14%	0%
CCc1nc(C)cn1S(=O)(=O)c1cc(C)c(OC)cc1C	3%	-9%	-28%	i	?	-25%
Cc1nn(C)c2c1c(C(F)(F)F)cc(=O)n2C(C)C(=O)N1CCN(c2ccccc2)CC1 (stereo not given)	-15%	-7%	23µM*	i	?	-4%
CN1/C(=C\C(=O)c2ccco2)C(C)(C)c2ccccc21	-19%	?	2.6µM*	i	3.7µM*	-31%
C[C@H](CO)N1C[C@H](C)[C@@H](CN(C)C(=O)Nc2ccc(C(F)(F)F)cc2)Oc2c(NC(=O)Nc3ccc4c(c3)OCO4)cccc2C1=O	?	?	?	?	18µM*	-52%
c1ccc(N(c2ccccc2)c2nc(N3CCCC3)nc(-n3ccnc3)n2)cc1	-25%	-6%	?	?	26µM*	8%
Cc1ccc2[nH]cc(C(O)c3c[nH]c4ccc(C)cc34)c2c1	.	10µM*	?	.	?	10%
N#Cc1cccc(-c2nc(Nc3ccncc3)c3ccccc3n2)c1	.	.	2.6µM*	.	2.9µM*	.
Cc1ccc(S(=O)(=O)c2nc(-c3ccccc3F)oc2N2CCCCC2)cc1	-14%	?	?	?	15µM*	-4%
